High-throughput results deposited in PubChem BioAssay by National Center for Advancing Translational Sciences (NCATS).
PNC assembly inh = perinucleolar compartment assembly inhibition; activity change (PNC), negative = inhibition, % at 10 µM; AID 2417; PC3M PTB-GFP, PNC prevalence imaging, 16 h; stronger effect = lower value; 140,000 tested, 3.1% active;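 active = readout at or below -70, meaning at least 70% loss of cells showing the perinucleolar compartment, a nuclear body marking cancer cells; inconclusive = readout between -30 and a set limit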;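 note: plate controls were DMSO wells for no effect and camptothecin positive control wells for full effect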
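Compounds are pinned in duplicate onto adhered PC3M cells stably expressing GFP-tagged PTB and incubated 16 h at 37 C. Cells are then fixed, nuclei stained with Hoechst, and PNC-positive cells counted.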
HPGD block = HPGD (human) dehydrogenase inhibition. 150,000 tested, 4.3% active. purified HPGD, NADH fluorescence kinetic, PGE2 substrate. Potency, µM, for inactives: at the highest dose activity change, negative = inhibition, actives largely listed as inhibitors. P15428; note: potency is the fitted concentration of half-maximal effect
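NADH formation kinetics: reaction with 30 uM PGE2 and 1 mM NAD+ (final), 20 nM enzyme, Tris-HCl pH 8 with Tween 20, after 15 min compound preincubation at room temperature. Fluorescence change, last versus first of five reads.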
ALDH1A1 inh = blocks purified human ALDH1A1 activity | AID 1030 | Potency, µM (doses to about 75.3 µM), for the others: at the highest dose activity, negative = inhibition, hits mostly inhibitors | 220,000 tested, 7.3% active | Purified ALDH1A1, NADH fluorescence, propionaldehyde substrate | P00352;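 note: potency is the fitted concentration of half-maximal effect; plate controls were no enzyme wells and a reference inhibitor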
Target sequence (P00352 whole entry, looked up): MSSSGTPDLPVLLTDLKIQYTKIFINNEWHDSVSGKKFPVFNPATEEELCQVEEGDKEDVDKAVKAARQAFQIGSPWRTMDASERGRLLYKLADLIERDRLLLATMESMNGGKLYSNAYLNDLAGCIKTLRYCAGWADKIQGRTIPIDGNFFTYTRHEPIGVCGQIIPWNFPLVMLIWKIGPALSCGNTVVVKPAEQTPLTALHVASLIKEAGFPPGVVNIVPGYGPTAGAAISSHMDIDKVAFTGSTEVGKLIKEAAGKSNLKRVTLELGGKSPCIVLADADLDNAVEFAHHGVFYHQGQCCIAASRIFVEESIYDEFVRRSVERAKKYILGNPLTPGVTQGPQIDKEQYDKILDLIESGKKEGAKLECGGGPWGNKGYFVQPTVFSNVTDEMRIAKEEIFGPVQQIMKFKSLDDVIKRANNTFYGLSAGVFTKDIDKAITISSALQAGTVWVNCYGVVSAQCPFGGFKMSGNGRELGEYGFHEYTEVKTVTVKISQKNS
* marks the source's active call; other numbers are inactive results; ? = inconclusive; . = no result given; [ ] = dose if it differs, or a comment. Hits are enriched below; roughly 11% of the tested compounds scored in any of these assays. Unless noted, calls come from the whole dose curve; as a rule, active = well fitted inhibition curve with a large enough effect (not every such curve was filed as active); inconclusive = small, poorly fitted or top-dose-only effect, or another doubt; inactive = no such curve, though single readings can be large or run the other way. Unless noted, % is set by controls: 0 for no effect and ±100 for the full control effect.

SMILES | PNC assembly inh | HPGD block | ALDH1A1 inh
Cc1ccc(-n2ncc3c(NCc4ccccn4)ncnc32)c(C)c1 | 38 | 13µM* | ?
Cc1cccc(NC(=O)Cn2c(O)c(N=NC(=O)c3ccncc3)c3ccccc32)c1 | . | . | 13µM*
COCCn1c(=O)c(-c2cc(F)cc(F)c2)nc2cnc(Oc3ccc(OC)cc3)nc21 | . | -24% | 0%
O=C(NC(=S)Nc1ccccc1)c1ccc(Br)o1 | . | . | -5%
Fc1ccc(C2CC(c3ccco3)=NN2c2ccccc2)cc1 (stereo not drawn) | ? | ? | 8%
N#Cc1cc2sc3nc4ccccc4n3c2cc1C#N | 21 | -1% | 0%
O=C(CN(c1ccccc1)S(=O)(=O)c1ccccc1)N1CCN(Cc2ccc3c(c2)OCO3)CC1 | -88* | -2% | -3%
COc1ccc(CNC(=O)CCCNS(=O)(=O)c2cccc3nonc23)cc1 | -18 | -6% | 14µM*
CCOc1ccc(NC(=O)C(Cc2ccccc2)N2C(=O)c3cccc4cccc(c34)C2=O)cc1 (stereo not drawn) | . | . | 13%
COCc1nnc(NC(=O)c2cc(Cl)ccc2OC)s1 | 35 | ? | ?
O=S(=O)(Nc1cccnc1)c1cccc(C(F)(F)F)c1 | -92* | -12% | 3%
CC1(C)C(c2ccccc2)=NC(c2ccc(Br)cc2)N1O (stereo not drawn) | . | . | 10%
CCNC(=O)NC(=O)COC(=O)CCc1nc(=O)c2ccccc2n1C | . | . | -2%
Cc1ccc(C2(C)NC(=O)N(CC(=O)NC(=O)NC3CCCC3)C2=O)cc1 (stereo not drawn) | 12 | -4% | -7%
COc1ccc(CC(=O)NNS(=O)(=O)c2ccc(F)cc2)cc1OC | . | . | 2%
CN(CC(=O)OCC(N)=O)S(=O)(=O)c1ccc(Cl)cc1 | . | . | 6%
CC(C)(C)NC(=O)NC(=O)COC(=O)c1cccc(OC(F)F)c1 | . | . | 8%
COc1ccc(Cn2nnnc2C(c2ccccc2)N2CCN(C3CCCC3)CC2)cc1 (stereo not drawn) | ? | -9% | 8.9µM*
CCN(CC)S(=O)(=O)c1ccc(N2CCOCC2)c(NC(=O)c2cc(=O)[nH]c3ccccc23)c1 | . | . | 14µM*
O=C(O)CCC(=O)N1CCc2cc(S(=O)(=O)NC3CCCc4ccccc43)ccc21 (stereo not drawn) | -10 | . | ?
CN(C(=O)c1cccc(Nc2ccc(-c3ccc4c(c3)OCCO4)nn2)c1)C1CCCCC1 | -22 | ? | 25µM*
COc1ccc(S(=O)(=O)N2CCNC(=O)C2)cc1Br | . | . | 2%
O=C(CSc1nnnn1-c1ccccc1)NC(=O)Nc1ccc2c(c1)OCCO2 | -11 | -7% | ?
O=C(C1=C(O)C(=O)N(CCc2ccccc2)C1c1ccncc1)c1cc2ccccc2o1 (stereo not drawn) | . | . | 19µM*
CCN1C(=O)[C@H]2[C@H]3[C@H](O)[C@H](O)C/C(=N/OCC(C)C)[C@H]3CC[C@@H]2C1=O | . | . | 0%[13.5 µM]
SMILES | PNC assembly inh | HPGD block | ALDH1A1 inh
CCCCC(=O)/C=C/n1c(=S)oc2ccccc21 | -116* | ? | 11µM*
COc1cccc(C(=O)NN2c3ccccc3CCc3ccccc32)c1 | ? | -21% | -7%
CCCCN(CCCC)CCNC(=O)CSCc1ccc(C)cc1 | . | . | 28µM*
COc1ccc(N2CCN(C(CNS(=O)(=O)c3cccs3)c3cccnc3)CC2)cc1 (stereo not drawn) | 11 | -8% | -18%
CC1C(=O)C(C)C(c2ccc3c(c2)OCO3)NC1c1ccc2c(c1)OCO2 (stereo not drawn) | -26 | . | -4%
Cn1c(=O)cc(SCC(=O)N2CCOCC2)c2ccc(Cl)cc21 | 195 | -26% | -7%
CCOc1ccc(S(=O)(=O)Nc2ccccc2C(=O)N2CCCC2)cc1 | . | . | -8%
N#CCC(=O)Nc1ccccc1C(=O)O | 30 | -13% | 10%
COc1ccc(-c2cc(C(=O)N3CCOCC3)no2)cc1OC | -9 | -17% | 5%
Cc1ccc(C)n1-c1ccc(C(=O)NCC2CCCO2)cc1 (stereo not drawn) | 6 | 8.9µM* | -10%
CCOC(=O)C1=C(C)NC(=S)NC1c1ccc(-c2ccc(Cl)cc2)o1 (stereo not drawn) | -30 | -10% | 4.5µM*
FC(F)(F)c1ccc(C2[C@H]3CN(CC4CCCCC4)[C@H](c4ccccc4)C34CC2(c2cccnc2)C4)cc1 (stereo partly drawn) | . | -4% | -3%
CC1=NN(C(=O)c2cc(C)nn2C)C(O)(C(F)(F)F)C1 (stereo not drawn) | 9 | -3% | -3%
NC(N)=N/N=C\c1ccc(C2CCNCC2)cc1 | . | -2% | -3%[13.5 µM]
Cn1c(=O)c2c(ncn2CC(=O)N/N=C/C(Cl)=C/c2ccccc2)n(C)c1=O | -6 | -7% | ?
CCCC(NC(=O)CCl)c1ccccc1 (stereo not drawn) | 10 | . | 2%
COc1cc(/C(C#N)=C/c2ccccc2)c([N+](=O)[O-])cc1OC | -15 | -10% | 4%
Cc1ccccc1OCCNC(=O)c1ccc2ccccc2n1 | -24 | -23% | 5%
O=C(c1csnn1)N1CCC[C@@]2(CCN(Cc3cc(C(F)(F)F)cc(C(F)(F)F)c3)C2)C1 | . | -14% | ?
Cc1nnc(N(Cc2ccccc2)C(=O)c2cnccn2)s1 | -88* | 1% | 5%
O=C(COC(=O)c1cccnc1Cl)Nc1cccc(S(=O)(=O)N2CCCCC2)c1 | . | . | -5%
CCOC(=O)c1csc(-n2nc(C)cc2C(F)(F)F)n1 | . | . | -11%
Cc1cc(C(F)(F)F)nn1CC(=O)NNC(=S)Nc1cccc(Cl)c1 | -24 | -5% | 20µM*
CC(=NCCCNC1CCCCC1)C1=C(O)CC(C)(C)CC1=O | -16 | -4% | 28µM*
COc1cccc(/C=C(/C#N)c2ccc(Cl)cc2)c1OCc1cccc(C(=O)O)c1 | . | . | -8%
SMILES | PNC assembly inh | HPGD block | ALDH1A1 inh
Cc1cccc(N2CCN(S(=O)(=O)c3ccc4c(c3)CCN4C(=O)CCC(=O)O)CC2)c1C | 19 | -5% | 11%
CC(NC(=O)c1ccc(F)cc1)c1ccc(F)cc1 (stereo not drawn) | 24 | -15% | 6%
O=C(CSCc1ccc(Cl)cc1)NCCSCc1ccco1 | . | . | 11µM*
COc1ccc(NS(=O)(=O)c2cccs2)c(OC)c1 | 65 | -5% | -10%
Cc1ccccc1NC(=S)NC(=O)c1cc(-c2ccccc2)nc2ccccc12 | ? | -24% | ?
COc1ccc(C(=O)NNC(=O)c2ccc(C)cc2)cc1S(=O)(=O)N1CCCC1 | . | . | 3%
COc1ccc(C2CC(=O)C3=C(C2)Nc2ccccc2NC3c2coc3ccccc3c2=O)cc1OC (stereo not drawn) | ? | -10% | 10µM*
COCC(=O)Nc1ccccc1-c1ccccc1 | . | . | -10%
CN(C)CCN(C(=O)c1ccc(N2C(=O)CCC2=O)cc1)c1nc2cc3c(cc2s1)OCO3 | . | . | 20µM*
CN(Cc1nccn1C)C(=O)CC1C(=O)NCCN1CC(c1ccccc1)c1ccccc1 (stereo not drawn) | . | . | 1%
CCOc1ccc(-n2c(SCC(=O)c3c(N)n(C)c(=O)n(C)c3=O)nnc2-c2cccnc2)cc1 | 28 | -6% | 12%
O=C(NC(=S)Nc1ccc(N2CCOCC2)c(Cl)c1)c1sc2ccccc2c1Cl | -2 | -22% | 3.5µM*
COc1ccc(C(=O)NN)cc1COc1ccc(Br)cc1 | 27 | -5% | ?
CCCCC(O)(CCCC)C(=O)NN(C(=O)OCC)c1ccccc1 | 8 | 2% | -11%
Cc1cccnc1NC(=O)C1c2ccccc2Oc2ccccc21 | 2 | -9% | 12%
